# Source: PubChem
# This is one part of a sample in which hits are shown more often than they occur.
# Lamin A splicing: LMNA splicing modulation. HeLa LMNA splicing GFP/RFP minigene ratio, 48 h. Potency, µM (doses to about 46.1 µM), inactives show at the highest dose ratio change, negative = inhibition, most hits filed as inhibitors. 0.01% of 200,000 active. AID 1487; active = well fitted inhibition curve with a large enough effect in the signal ratio, with a control signal flat, not every such curve was filed as active; inconclusive = small, poorly fitted or top-dose-only effect, or effect the other way, or a change in a side signal; the % refers to the signal ratio; note: potency is the fitted concentration of half-maximal effect
#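 Read-out is the ratio of GFP to DsRed2 object intensity, acquired by 488 nm laser-scanning cytometry on HeLa lamin A-EGFP minigene reporter cells. Compound incubation 48 hrs at 37 °C in Opti-MEM with 2% FBS; DMSO 0.5% final.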
# IMPase cell inh: cell-permeable inhibitors of inositol monophosphatase (IMPase). P97697. CHO-M1 cells, IP1 accumulation, HTRF TR-FRET ratio. inhibition (IP1 accumulation), % at 46.1 µM. 120,000 tested, under 10 active; active = well fitted curve in the direction sought with a large enough effect in the signal ratio, not every such curve was filed as active; inconclusive = small, poorly fitted or top-dose-only effect, or a change in a side signal; inactive = no such curve, though single readings can be large or run the other way; the % refers to the signal ratio;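 note: cells stimulated with carbachol in lithium chloride buffer; plate controls were DMSO basal wells for no effect and reference inhibitor wells for full effect; higher means more IMPase inhibition seen as more IP1 and lower FRET ratio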
# Target sequence (P97697 whole entry, looked up): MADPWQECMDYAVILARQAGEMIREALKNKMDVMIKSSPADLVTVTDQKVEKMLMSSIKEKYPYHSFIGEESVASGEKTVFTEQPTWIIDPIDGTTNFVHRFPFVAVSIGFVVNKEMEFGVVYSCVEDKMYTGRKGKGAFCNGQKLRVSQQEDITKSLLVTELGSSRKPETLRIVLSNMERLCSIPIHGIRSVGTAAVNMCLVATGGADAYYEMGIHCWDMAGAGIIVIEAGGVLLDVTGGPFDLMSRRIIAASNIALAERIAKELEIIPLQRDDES
#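 CHO-M1 cells (CHO stably expressing M1 receptor), compound up to 46 uM final, stimulated with carbachol (50 uM as added) in buffer with 50mM LiCl, pH 7.4, 30 min at 37C. Cytosolic IP1 read by TR-FRET; AC50 from Hill fits.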
# PNC assembly inh: blocks assembly of the perinucleolar compartment; PC3M PTB-GFP, PNC prevalence imaging, 16 h; stronger effect = lower value; activity change (PNC), negative = inhibition, % at 10 µM; 3.1% of 140,000 active; AID 2417;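 active = readout at or below -70, meaning at least 70% loss of cells showing the perinucleolar compartment, a nuclear body marking cancer cells; inconclusive = readout between -30 and a set limit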;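 note: plate controls were DMSO wells for no effect and camptothecin positive control wells for full effect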
#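 Compounds are pinned in duplicate onto adhered PC3M cells stably expressing GFP-tagged PTB and incubated 16 h at 37 C. Cells are then fixed, nuclei stained with Hoechst, and PNC-positive cells counted.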
# * hit, by the source's call; ? = inconclusive; / = no result given; [ ] = dose if it differs, or a comment. Unless noted, % is set by controls: 0 for no effect and ±100 for the full control effect.
SMILES,Lamin A splicing,IMPase cell inh,PNC assembly inh
CCOC(=O)c1c(C)oc2nc(C)nc(NCCCN3CCN(c4cccc(C)c4)C(C)C3)c12 (stereo not given),-15.7%[46 µM],/,/
COc1c2c(nc3occc13)C(CC=C(C)C)(OC)C(OC(C)=O)CC2 (stereo not given),1.1%,6.9,-13.9
COc1ccc(C(=O)NN=C(Cc2ccccc2)Cc2ccccc2)cc1OC,-2.7%,/,8.9
S=C(c1cn(CCOc2ccccc2)c2ccccc12)N1CCCC1,-21.7%,-3.0,-6.5
Cc1cccc(-n2nnc3c(=O)n(Cc4ccccn4)cnc32)c1,8.9%[9.22 µM],/,/
CCOC(=O)N1CCN(c2ccc(O)cc2)CC1,12.6µM*,-2.8,-25.5
O=C(Nc1ccc(Cl)cc1)Nc1nnc(SCc2ccc(Cl)cc2)s1,-2.8%,-0.1,-110.8*
CCc1ccc(NC(=O)CN(c2ccc(Cl)cc2)S(=O)(=O)c2ccsc2C(=O)OC)cc1,-3.4%[46 µM],/,/
CC1CCN(C(=O)c2c(NC(=O)c3ccccc3Cl)sc3c2CCC(C(C)(C)C)C3)CC1 (stereo not given),/,4.0,/
CC(C(=O)Nc1ccc(OC(F)(F)F)cc1)N1Cc2ccccc2C1=O (stereo not given),-3.2%[46 µM],/,/
CN(C)C(=O)N1CCN(C(=O)N(C)C)CC1,7.7%,2.7,-9.2
CCCn1c(SCC(=O)N2CCc3ccccc32)nnc1-c1ccco1,18.5%,-0.9,-11.8
CCNC(=O)c1c2c(nc3ccccc13)C(=O)N(C1CCCCC1)C2,2.9%[46 µM],/,/
COC(=O)c1ccc(OCC2c3cc(OC)c(OC)cc3CCN2C(=O)c2ccccc2F)cc1 (stereo not given),-15.5%[46 µM],/,/
Cc1ccc2nc(-c3ccc(O)cc3)c(Nc3ccc4c(c3)OCCO4)n2c1,-14.1%,-10.6,-5.1
O=C(O)[C@@H](O)[C@@H](O)[C@@H](O[C@H]1O[C@@H](CO)[C@@H](O)[C@@H](O)[C@@H]1O)[C@@H](O)CO,-9.8%,2.9[20.6 µM],/
CCC1CN(C(=O)N2CCC(C(=O)NCc3cccc(F)c3)CC2)c2cc(C)ccc2O1 (stereo not given),-5.9%[46 µM],/,/
Cc1occc1C(=O)Nc1sc2c(c1C(N)=O)CCCCC2,?,11.4,-23.4
Cc1cc(SC(C)C(=O)Nc2ncc(Cl)cc2Cl)nc2ccccc12 (stereo not given),?,/,-92.0*
COc1ccccc1N1CCN(C(=O)CCNS(=O)(=O)c2ccc3c(c2)CCN3C(=O)C2CC2)CC1,3.6%[46 µM],/,/
NNC(=O)CCn1c2ccccc2c2ccccc21,-7.9%[46 µM],/,/
COC(=O)CCC(=O)NC(=S)Nc1sc(C)c(C)c1C(N)=O,11.3%,/,-123.8*
CCOc1cc2c(cc1OCC)C(CC(=O)O)N(C(=O)Nc1ccc(Br)c(C)c1)CC2 (stereo not given),-7.3%[46 µM],/,/
CCOC(=O)Cn1nc(Cc2ccccc2)c2ccccc2c1=O,-17.1%,-2.5,?
O=C(c1c(Cl)cccc1Cl)N1CCN(c2ccccn2)CC1,0.8%,-6.3,?
SMILES,Lamin A splicing,IMPase cell inh,PNC assembly inh
N#Cc1c(NC(=O)CSc2nc(-c3ccco3)cc(C(F)(F)F)n2)sc2c1CCCC2,-14.8%,-0.8,-83.8*
O=C(CCc1nnc(-c2ccsc2)o1)N1CCc2c(Cl)cccc2C1,16.9%[46 µM],/,/
CN1CC2([N+](=O)[O-])CC=C(OCCO)C([N+](=O)[O-])(C1)C2 (stereo not given),-8.1%,/,-114.6*
CCOc1ccccc1NC(=O)CSC1=Nc2ccccc2C2=NC(CC(=O)NCc3ccc4c(c3)OCO4)C(=O)N12 (stereo not given),/,-1.6,/
CCOC(=O)c1sc(NC(=O)c2cccc(S(=O)(=O)N3c4ccccc4CC3C)c2)cc1C (stereo not given),?,/,-95.0*
O=C(CN1C(=O)CCc2cc(S(=O)(=O)N3CCOCC3)ccc21)NCc1ccccc1Cl,-9.9%[46 µM],/,/
Cc1cc(NC(=O)c2c(Cl)cnn2C)no1,8.3%,-6.2,?
C/C(=N\NC(=O)c1ccn(C)n1)c1ccc(NC(=O)C2CCCC2)cc1,7.1%,/,?
COc1ccc(NC(=O)N2CC(C)OC(C)C2)cc1OC (stereo not given),-3.6%,7.2,23.6
CCc1ccccc1NC(=S)N(CCN1CCOCC1)C1CCN(C(C)=O)CC1,9.7%[46 µM],/,/
CCC1(C)N([O-])C(C)=C(c2ccccc2)[N+]1=O (stereo not given),-0.5%,-3.2,-88.3*
CCCc1cc(=O)n2[nH]c(-c3ccc(Br)cc3)cc2n1,?,-5.9,-100.0*
O=C(Nc1ccccc1)c1cnc2n(c1=O)CCS2,-13.8%,0.3,-119.3*
CCOC(=O)Cn1nnc(-c2ccccc2)n1,-2.6%,-8.0,-100.0*
O=c1c2c3c(sc2ncn1/N=C/c1ccccc1)CCCC3,-6.7%,-5.7[0.369 µM],-15.8
O=C(Nc1ccc([N+](=O)[O-])cn1)c1ccc2c(c1)OCO2,18.6%[46 µM],/,/
Cc1ccc(OCC(=O)N(c2ccc(C)cc2)S(=O)(=O)c2ccc(Cl)cc2)cc1,/,-1.8,/
CCC1C(=O)CC(c2ccco2)NC1c1ccco1 (stereo not given),8.8%,8.8,-100.0*
COc1cc2ccccc2cc1C(=O)Nc1ccc2oc(-c3ccc(F)cc3Cl)nc2c1,/,1.6,/
CCCCC(=O)/C=C/n1c(=S)oc2ccccc21,?,/,-116.4*
COc1cccc(-n2c(SCC(=O)Nc3nccs3)nnc2-c2ccoc2C)c1,-0.9%,-10.1,-100.0*
CCCC(=O)Nc1ccc(NC(=O)c2cccc(OC)c2)nc1,1.0%,-0.1,-18.4
O=C(CC(c1ccccc1)c1ccccc1O)N1CCCC1 (stereo not given),5.4%,-3.1,-88.1*
CCc1nnc(NC(=O)CSc2nnc(-c3ccncc3)n2C)s1,0.4%,-1.2,-100.0*
COc1cc(C2=NOC(C(=O)NCc3ccc(F)cc3)C2)cc(OC)c1OC (stereo not given),?,1.3,-121.0*
SMILES,Lamin A splicing,IMPase cell inh,PNC assembly inh
CC(=O)c1ccc(NC(=O)CSc2nc(-c3ccc(C)cc3)nc3c2c(=O)n(C)c(=O)n3C)cc1,-3.2%[46 µM],/,/
Cc1ccccc1NC(=O)/C(C#N)=C\c1ccsc1,?,/,47.8
CCOc1cccc2sc(NC(=O)c3ccc(S(=O)(=O)N4CCCCC4)cc3)nc12,11.1%[46 µM],/,/
O=C(O)Cn1nc(-c2ccccc2)oc1=O,-7.8%,-4.0,-24.2
CCOC(=O)c1ccc(Nc2nc3ccc(C(=O)c4ccccc4)cc3n3c(C)nnc23)cc1,/,21.8,/
Cc1cc(NC(=O)CSc2nnc3c(C)cc4c(C)ccc(C)c4n23)no1,?,7.4,-14.2
O=C(Nc1ccc2c(c1)OCCO2)C1CCN(C(=O)c2ccc(Br)cc2)CC1,5.3%,7.3,5.9
COc1ccc(NC(=O)c2cc(-c3ccc(OC)c(OC)c3)on2)cc1OC,7.1%,-0.6,35.4
Cc1ccc2c(c1)-c1c(ssc1=S)C(C)(C)N2C(=O)c1ccco1,1.4%,-2.4,-100.0*
Cn1cc2c(=O)n(/N=C/c3ccccc3)cnc2n1,-13.2%,/,-82.3*
Cc1ccc(C(=O)CSc2nc(C)cc(C)c2C(N)=O)cc1,?,4.0[1.84 µM],-87.8*
Cc1sc(-n2c(C)ccc2C)c(C#N)c1C,6.9%,5.9,16.8
CCOc1ncccc1C(=O)NCC1COc2ccccc2O1 (stereo not given),16.4%,3.9,-4.1
